TSHR antag: human thyrotropin receptor antagonism; P16473; TSHR-expressing cells, TSH-stimulated cAMP HTRF, 2 h; stronger effect = lower value; activity change, negative = inhibition, % at 11.5 µM; 330,000 compounds, 0.2% hits; AID 504810;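 active means activity change below a set negative limit, meaning inhibition stronger than a set level, cut at about -70% in these data; inconclusive means activity change between two set negative limits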
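Antagonism was scored as loss of TSH-driven cAMP in TSHR cells, stimulated with 4nM TSH (EC80) for 2 hours at 37 deg C and detected by homogeneous HTRF competition immunoassay.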
Gal4-VP16 FLuc: counter-screen for ROR gamma inhibitors: Gal4-VP16 reporter | Drosophila S2 Gal4-VP16 UAS-luciferase, luminescence, 20 h | 310,000 compounds, 3.5% hits | Potency, µM (doses to about 53.6 µM), hits mostly inhibitors;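 further: Gal4-VP16 expression switched on by copper sulfate through the metallothionein promoter; nearly all actives have a fitted effect of over 50% in size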
B2AR arrestin: recruits beta-arrestin to the human beta2-adrenergic receptor | Potency, µM (highest dose often 46.1 µM), most hits filed as activators | 330,000 compounds, 0.02% hits | AID 492947 | beta-arrestin recruitment to beta2AR, cell-based reporter; further: nearly all actives have a fitted effect of over 65% in size
Target sequence (P07550 whole entry, looked up): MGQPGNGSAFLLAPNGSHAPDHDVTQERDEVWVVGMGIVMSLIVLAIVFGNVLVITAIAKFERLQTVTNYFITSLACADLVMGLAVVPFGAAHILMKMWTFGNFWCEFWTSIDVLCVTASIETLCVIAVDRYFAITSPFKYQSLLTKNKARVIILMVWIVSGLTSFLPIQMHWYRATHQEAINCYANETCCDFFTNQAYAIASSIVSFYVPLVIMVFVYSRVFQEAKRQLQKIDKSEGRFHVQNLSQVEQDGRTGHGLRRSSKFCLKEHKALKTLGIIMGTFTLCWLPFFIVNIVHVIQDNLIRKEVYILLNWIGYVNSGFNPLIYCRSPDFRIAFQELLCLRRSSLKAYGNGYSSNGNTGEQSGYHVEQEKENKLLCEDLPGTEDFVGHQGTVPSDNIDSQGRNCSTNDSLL
RORgamma inh: blocks mouse ROR gamma transcriptional activity; AID 2551; Drosophila S2 Gal4-RORgamma UAS-luciferase reporter, 20 h; 310,000 compounds, 5.4% hits; P51450; Potency, µM (series often up to 53.6 µM), usual class: inhibitors; further: nearly all actives have a fitted effect of over 60% in size
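A Gal4/UAS one-hybrid system in insect cells: metallothionein-promoter Gal4–ROR gamma fusion plus Photinus luciferase reporter. Copper sulfate 700 uM final, 20 hr ambient incubation, luminescent detection after 10 min with reagent.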
ELG1 repair inh: ELG1-dependent DNA repair inhibition. 330,000 compounds, 2.3% hits. Potency, µM (highest dose often 46.1 µM), most hits filed as inhibitors. AID 504467. HEK293T ELG1-luciferase reporter, luminescence, 16 h; DNA damage induced by 5-fluorouridine; further: nearly all actives have a fitted effect of over 55% in size
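Quantitative HTS, concentration-response format. 2,000 cells/well co-treated with 5-fluorouridine and compound, 16 hr in 5% CO2 at 37 °C; ONE-Glo luminescence read after 30 min.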
Large screens that a line does not name were inactive; ! = a repeat was not active. Sampled rows, rich in hits. Any-hit rate of the full collection: about 7.5%. Unless noted, the call rests on the fitted dose curve; in most records, active means well fitted curve in the direction sought with a large enough effect; inconclusive means small, poorly fitted or top-dose-only effect, or another doubt; inactive means no such curve, though single readings can be large; an effect the other way counts as inactive or inconclusive.

O=C1CSC(=S)N1/N=C/c1ccc2c(c1)OCCO2	none
COc1ccc(-n2cc(-c3ccccc3)c3c(NN4CCOCC4)ncnc32)cc1	Gal4-VP16 FLuc inconclusive, RORgamma inh 4.5µM, ELG1 repair inh inconclusive
Nc1ccccc1Oc1ccccc1	none (no result: TSHR antag, B2AR arrestin, ELG1 repair inh)
COc1ccc(NC(=O)N2CC[C@@]3(CCCN(C(=O)c4c(C)noc4C)C3)C2)cc1	none (no result: TSHR antag, B2AR arrestin, ELG1 repair inh)
CC1CC=CC2C1C(=O)N(Cc1ccccc1)C2c1ccc(Br)cc1F (centres undefined)	none (no result: TSHR antag, B2AR arrestin, ELG1 repair inh)
C=C(C)C(O)/C=C/c1ccc(OC)cc1 (centres undefined)	none (no result: TSHR antag, B2AR arrestin, ELG1 repair inh)
COc1ccc(N(Cc2ccccc2)C(=O)CSc2nnc(Cn3nnc4ccccc43)o2)cc1	ELG1 repair inh 18.4µM
CCc1ccccc1OCC(=O)Nc1cccc(S(=O)(=O)NC2=NCCC2)c1	none (no result: Gal4-VP16 FLuc, RORgamma inh)
O=c1c2ccccc2nc(/C=C/c2cccc(Br)c2)n1CCCO	ELG1 repair inh 15µM
COc1cccc(C(=O)NNC(=O)c2cccnc2)c1	none
O=C(O)CC(c1cccc(O)c1)N1Cc2ccccc2C1=O (centres undefined)	none
COc1ccc(C(=O)Nc2ccc(C)cn2)c(OC)c1	Gal4-VP16 FLuc 4µM, RORgamma inh 4µM, ELG1 repair inh inconclusive
COCC(=O)N1CCC2(CC1)CCN(C(=O)NC(C)C)CC2	none (no result: TSHR antag, B2AR arrestin, ELG1 repair inh)
FC(F)(F)c1cccc(-n2cc(-c3ccccc3)[nH]c2=S)c1	Gal4-VP16 FLuc inconclusive, RORgamma inh 2.8µM
O=C(N/N=C/c1c[nH]c2ccccc12)c1ccc(Cl)cc1	Gal4-VP16 FLuc inconclusive, RORgamma inh 10µM, ELG1 repair inh inconclusive
CN(CCCN1CCOCC1)Cc1cn(C)nc1-c1ccccc1F	none
COc1ccc(-c2cc(C(=O)Nc3ccc(Cl)cc3Cl)c3ccccc3n2)cc1OC	ELG1 repair inh inconclusive
O=C(/C=C\Nc1ccccn1)c1ccc(Cl)cc1	Gal4-VP16 FLuc 10µM, RORgamma inh 7.1µM, ELG1 repair inh inconclusive
COc1ccc(S(=O)(=O)c2cnc3ccc(OC)cc3c2N2CCC3(CC2)OCCO3)cc1	Gal4-VP16 FLuc inconclusive, ELG1 repair inh 23µM
Cc1ccc(S(=O)(=O)/N=C(/NC(=S)Nc2ccccc2)c2ccccc2)cc1	ELG1 repair inh inconclusive
C[C@H]1[C@@H](OC(=O)CCC(=O)O)OC2OC3(C)CC[C@H]4[C@H](C)CC[C@@H]1[C@@]24OO3 (some centres undefined)	none (no result: TSHR antag, B2AR arrestin, ELG1 repair inh)
OCc1ccccc1OCCOc1ccc(Cl)c2cccnc12	RORgamma inh inconclusive, ELG1 repair inh inconclusive
Cc1ccc(Cn2cccc2/C=C2/C(=N)N3C=CSC3=NC2=O)cc1	Gal4-VP16 FLuc inconclusive, RORgamma inh 13µM
CCCC(C)C(=O)Nc1ccc(S(=O)(=O)Nc2nccs2)cc1 (centres undefined)	none
O=[N+]([O-])c1c(NCCCO)cc(Sc2ccc(Cl)cc2)c2nonc12	Gal4-VP16 FLuc 5µM, RORgamma inh 5µM
O=c1oc2ccccc2c(O)c1C=NCc1ccccn1	Gal4-VP16 FLuc 1µM, RORgamma inh 0.562µM
COc1ccc(S(=O)(=O)N2CCOCC2)cc1NC(=O)CN(C)Cc1c(F)cccc1Cl	ELG1 repair inh 21µM
O=C(Cc1ccccc1)c1ccccc1C(=O)N1CCCCC1	none
O=C(O)c1ccc(N/N=C/c2c[nH]c3ccccc23)cc1	Gal4-VP16 FLuc 0.316µM, RORgamma inh 0.0355µM, ELG1 repair inh inconclusive
COc1ccc(CCNC(=O)C2CCCN2S(=O)(=O)c2cccc3nsnc23)cc1OC (centres undefined)	none
CC(=O)CSc1ncnc2nc[nH]c12	none
Cc1cccc(N/C=C/C(=O)c2ccc(Cl)cc2)c1	Gal4-VP16 FLuc inconclusive, RORgamma inh 3.2µM, ELG1 repair inh inconclusive
CSCC[C@H](NC(=O)N1CCn2c1nc1ccccc12)C(=O)NC1CC1	none
CC(=O)N1c2ccc(S(=O)(=O)NCC3CCC(C(=O)Nc4cccc(C)n4)CC3)cc2CC1C (centres undefined)	Gal4-VP16 FLuc inconclusive, ELG1 repair inh inconclusive
N#C/C(=C(/O)COC(=O)c1ccc(O)cc1)c1nc2ccccc2[nH]1	ELG1 repair inh inconclusive
Cc1nn(Cc2ccccc2Cl)c(C)c1C(=O)NC1=NCCS1	RORgamma inh 10µM
CN(C)/N=N/c1nc[nH]c1C(N)=O	none (no result: TSHR antag, B2AR arrestin, ELG1 repair inh)
O=[N+]([O-])c1ccc(O)c(-c2nc(-c3ccccc3)c(-c3cccs3)[nH]2)c1	Gal4-VP16 FLuc 11µM, ELG1 repair inh inconclusive
Cc1ccccc1Nc1c(-c2ccccn2)nc2c(C)cccn12	Gal4-VP16 FLuc 7.94µM, RORgamma inh 3.98µM, ELG1 repair inh inconclusive
CCCCCCCCCCCCCC[n+]1ccc(C)cc1	Gal4-VP16 FLuc 4µM, RORgamma inh inconclusive (no result: TSHR antag, B2AR arrestin, ELG1 repair inh)
Cc1ccc(CN2CCN(CC(=O)N/N=C/c3ccccc3F)CC2)cc1	ELG1 repair inh inconclusive
Cn1c(=O)c(=O)n(C)c2cc(S(=O)(=O)N3CCC(Cc4ccccc4)CC3)ccc21	none
COc1cccc(CNC(=O)CCn2ccc3cc(S(=O)(=O)N4CCCC4)ccc32)c1	none
Cc1ccccc1C(=O)c1c[nH]c(C(=O)N2CCN(c3ccccc3F)CC2)c1	ELG1 repair inh 23.1µM
CCOc1ccc(C(=O)CCN2CCCCCC2)cc1	Gal4-VP16 FLuc 5.6µM, RORgamma inh 4.5µM
O=S(=O)(Cc1cc(NCc2ccccc2)nc(-c2ccccn2)n1)c1ccccc1	Gal4-VP16 FLuc inconclusive, RORgamma inh 4.5µM, ELG1 repair inh inconclusive
COc1cccc(NC(=O)NC2CCN(CC(=O)Nc3ccccc3[N+](=O)[O-])CC2)c1	RORgamma inh inconclusive, ELG1 repair inh 20.6µM
CC(C)(C)c1ccc(OCCC(=O)Nc2cccc(S(=O)(=O)NC3=NCCCCC3)c2)cc1	ELG1 repair inh inconclusive (no result: Gal4-VP16 FLuc, RORgamma inh)
Cc1ccccc1-c1ccc2ncnc(NCc3cccnc3)c2c1	Gal4-VP16 FLuc inconclusive (no result: TSHR antag, B2AR arrestin, ELG1 repair inh)
O=S(=O)(Nc1ccc2nc(-c3ccc(Br)o3)[nH]c2c1)c1ccccc1	RORgamma inh inconclusive, ELG1 repair inh inconclusive
O=C1[C@H]2[C@H]3[C@H](O)[C@H](O)C/C(=N/OCc4ccccc4)[C@@H]3CC[C@@H]2C(=O)N1Cc1ccc2c(c1)OCO2	none (no result: TSHR antag, B2AR arrestin, ELG1 repair inh)
COC(=O)C1=C(C)NC(=O)/C1=C\c1cc(C)n(-c2ccccc2C)c1C	ELG1 repair inh 21µM

Compound activity deposited in PubChem BioAssay by National Center for Advancing Translational Sciences (NCATS).
